# Laboratory results as given in PubChem BioAssay (NCI).
# About 83,000 compounds went through this panel and 20% of them were active in at least one assay; those are over-represented in the sample as a whole.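 Single-concentration screen, 48 h exposure, 96-well plates. Endpoint: percent growth. Below 10 = active.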 Calls of active or inactive are those of the source.
# System: HL-60(TB) leukemia
# Assay: NCI-60 one-dose screen, 48 h (100 = growth as untreated, 0 = no growth, -100 = all killed)
# Conditions: 10 µM unless noted
row,Compound,growth
1,COc1ccc(-c2ncnc3c2ncn3CC#CCCl)cc1,48.8% (inactive)
2,Cc1ncc(C(=O)Nc2ccc(CN3CCN(C)CC3)c(C(F)(F)F)c2)cc1C#Cc1cnc2cccnn12,-28.2% (active)
3,CCOC(=O)c1ccc2c(c1)nc(/C=C/c1ccc(Cl)cc1)n2-c1cc(C(C)(C)C)[nH]n1,73.1% (inactive)
4,COc1ccc2c(c1)CC[C@@H]1[C@@H]2CC[C@]2(C)c3c(cc(C#N)c4c3sc3ccccc34)C[C@@H]12,91.7% (inactive)
5,CCOc1ccc(NC(=O)c2cc(OC)c(OC)c(OC)c2)cc1,-8.94% (active)
6,CC(C)(C)c1ccc(C2CC(=O)C3=C(C2)Nc2ccccc2N(C(=O)c2ccccc2Cl)C3c2ccc(F)cc2)cc1 (stereo unspecified),-19.8% (active)
